Bead autofluor: compound fluorescence in toxin protease inhibitor counterscreen; compound autofluorescence counterscreen, microsphere flow cytometry; active compounds read high; hit rate 3.1% among 360,000; fluorescence intensity (no concentration beside the values); in the data active means fluorescence intensity above about 16000; inconclusive means no clear call, values can overlap the other calls
BoNT-F LC inh: BoNT F light chain protease inhibition; hit rate 0.22% among 360,000; Multiplex microsphere protease cleavage assay, flow cytometry; AID 588497; inhibition, % at 10 µM; in the data active means inhibition above about 35%, passing the limit was not always enough; inconclusive means no clear call, values can overlap the other calls; further: plate controls were buffer without enzyme for full effect and enzyme alone for no effect
3CLpro inhibitor: SARS-CoV 3CLpro protease inhibition | recombinant SARS-CoV 3CLpro, quenched FRET peptide cleavage | inhibition, % at 6 µM | hit rate 0.14% among 290,000 | AID 1706; in the data active means inhibition above about 12%
Anthrax LF prot: anthrax lethal factor protease inhibition. P15917. multiplex microsphere protease cleavage assay, LF. inhibition, % at 10 µM. hit rate 0.12% among 360,000; further: plate controls were buffer without enzyme for full effect and enzyme alone for no effect
BoNT-A LC inh2: BoNT A light chain protease inhibition. inhibition, % at 10 µM. hit rate 0.17% among 360,000. multiplex microsphere protease substrate cleavage, flow cytometry; further: plate controls were buffer without enzyme for full effect and enzyme alone for no effect
* hit, by the source's call; ? = inconclusive; · = no result shown. Most compounds without a hit are left out; they make up all but 3.5% or so of the library. Unless noted, no stated cut-off is given here; in the data, active means inhibition above about 30%; inconclusive means no clear call, values can overlap the other calls; inactive means below that.

SMILES	Bead autofluor	BoNT-F LC inh	3CLpro inhibitor	Anthrax LF prot	BoNT-A LC inh2
Cc1ccc(/C=N/n2c(-c3ccccc3)n[nH]c2=S)cc1	3033	23	1	-6	1
CN1CCN(CCCNC(=O)Nc2cccc3ccccc23)CC1	2596	4	1	-2	0
CC[n+]1c(/C=C2\Sc3ccccc3N2C)ccc2cccc(C)c21	4252	-60	-20	-31	62*
c1ccc(-c2noc(CC3CCCCC3)n2)cc1	6314	-21	-2	-2	-5
CC1(C)NC(=O)N(CCCOc2ccccc2Br)C1=O	16174*	4	4	0	1
Cc1c(NS(=O)(=O)N2CCCCC2)c(=O)n(-c2ccccc2)n1C	16324*	0	1	0	0
CCOC(=O)c1c(C)[nH]c(C)c1C(=O)COC(=O)[C@@H](NC(=O)c1ccccc1OCC)C(C)C	23944*	-3	-1	-4	-2
O=C(CCC(=O)OCc1ccc([N+](=O)[O-])cc1)Nc1ccc(F)cc1	2472	-1	0	-1	0
O=S(=O)(c1ccc(-c2ccccc2)cc1)N1CCCCC1	4059	?	-1	-20	2
COc1ccc(-c2cc(O)cc(O)c2)cc1	16572*	-3	4	-4	-2
CCC(C(=O)NC1CCCC1)N(C(=O)Cn1nnc(-c2ccc(OC)c(OC)c2)n1)C1CCCCC1 (centres undefined)	16428*	1	1	1	0
C=CCn1c(N)c(C(=O)OCC)sc1=S	9816	-14	0	4	-1
CC1CCN(C(=O)CSc2nc(N)cc(N)n2)CC1	23394*	-5	0	-2	-3
CON(C)C(=O)Nc1ccc(Cl)cc1	16992*	-4	-1	-5	-2
Cc1ccc2[nH]cc(C(=O)CCl)c2c1	2706	-16	-3	3	1
CC(C)OC(=O)N(C)C[C@@H]1OCc2cn(nn2)CCCC(=O)N([C@H](C)CO)C[C@H]1C	3099	-2	·	0	0
CCC1(c2ccc(F)cc2)NC(=O)N(CC(=O)NCc2ccc(C)cc2)C1=O (centres undefined)	3289	0	3	0	0
CCOC(=O)N1CCN(S(=O)(=O)c2ccc(Cl)cc2)CC1	3544	-8	2	4	-2
CCOC(=O)N1CCN(C(=O)CCNS(=O)(=O)c2ccccc2)CC1	5493	1	4	1	1
CCN(CC)c1ccc(Nc2nc(N3CCOCC3)c3ccccc3n2)cc1	20077*	-5	-1	-4	1
Cc1ccc(NC(=O)Cn2nnc(C(=O)NCc3ccccc3)c2N)cc1C	23778*	-4	-4	0	-3
O=C1NC[C@H](CCCCN2CCN(Cc3ccccc3)C(=O)C2=O)N(CCC2CCCCC2)C1=O	6115	-5	·	-10	-1
O=C1C2C3C=CC(C3)C2C(=O)N1CN(Cc1ccccc1)CN1C(=O)C2C3C=CC(C3)C2C1=O (centres undefined)	16805*	-2	-1	-1	-1
CCOC(=O)N1CCC(NC(=O)c2ccc3nc4ccccc4c(=O)n3c2)CC1	·	·	1	·	·
C=CCN(c1ccccc1)S(=O)(=O)c1cccc(C(=O)N2CCN(c3ncccn3)CC2)c1	8724	-2	·	0	2
SMILES	Bead autofluor	BoNT-F LC inh	3CLpro inhibitor	Anthrax LF prot	BoNT-A LC inh2
CC(=O)n1nc(-c2ccc(Cl)cc2)nc1NCc1ccco1	21596*	-5	2	-1	-3
CN1CCc2[nH]c3ccc(C(=O)NN)cc3c2C1	20838*	-2	-7	-2	4
CCCCC(C(=O)NC1CCCC1)N(Cc1ccco1)C(=O)Cn1nnc(-c2ccc(F)cc2)n1 (centres undefined)	3529	?	-3	-5	1
COc1cccc(-n2c(SC)nnc2-c2cnccn2)c1	20539*	6	5	-9	6
O=C(NCCc1ccccc1)c1noc2c1CCCCC2	19823*	0	2	0	3
CC(OC(=O)C1CCCO1)C(=O)NC1CCCC1 (centres undefined)	19071*	-2	-8	0	1
CC(CC1CC(C)(C)OC1=O)C(=O)Nc1nncs1 (centres undefined)	20331*	11	2	-4	?
CCn1c(SCC(=O)NCC2CCCO2)nnc1-c1ccccc1 (centres undefined)	2689	-8	-2	1	-1
Cc1cccc(OCC(O)Cn2c(NCc3cccnc3)nc3c2c(=O)[nH]c(=O)n3C)c1 (centres undefined)	2631	3	-1	-1	1
O=S(=O)(c1ccc(-c2cn3ccccc3n2)cc1)N1CCOCC1	22528*	-10	-4	1	-9
O=C(COc1ccccc1F)c1ccc(O)cc1O	20781*	6	-3	-5	4
Cc1ccc(-c2nnc3n2CCCCC3)cc1	2297	-9	-4	-2	-1
COc1ccc(CCNC(=O)CSCc2n[nH]c(=O)[nH]2)cc1OC	20702*	1	-3	-2	?
O=C(NCCC1=CCCCC1)C1CCN(S(=O)(=O)N2CCOCC2)CC1	20881*	-4	-3	-2	-2
O=C(COC(=O)c1ccccc1C(=O)c1ccc(Cl)c([N+](=O)[O-])c1)NC1CCCCCC1	23481*	-1	4	0	-1
COC(OC)c1ccnc(-c2ccc(OC(=O)c3cccs3)cc2)n1	4326	-1	5	-1	0
OC(c1ccccc1)(c1nc(-c2ccc3ccccc3c2)cs1)C(F)(F)F (centres undefined)	3405	0	·	1	0
CCC(C)(C)n1nnnc1C(C(C)C)N(CCN1CCOCC1)Cc1cc2cccc(C)c2[nH]c1=O (centres undefined)	21802*	3	-6	0	4
COc1ccccc1N=c1oc2c(OC)cccc2cc1C(=O)NCc1ccco1	20264*	1	1	-3	1
CCN1CCN(c2ncnc3c2nnn3Cc2ccccc2)CC1	3080	1	4	-2	1
Nc1sc(-c2ccccc2)cc1C(=O)N/N=C/c1ccc(Cl)cc1	·	·	-3	·	·
COc1ccccc1NC(=O)CSc1nnc(-c2ccco2)n1N	4144	7	5	-2	1
NC(=O)NC(=O)COC(=O)c1ccccc1Oc1ccccc1	2550	0	-4	-2	0
CCOC(=O)N1CCC(N2CCN(S(=O)(=O)c3ccc(Cl)cc3)CC2)CC1	19293*	3	-3	2	?
COc1cccc(OC)c1C(=O)Nc1ccc(N2CCN(C(=O)c3ccco3)CC2)cc1	3603	-30	1	-4	0
Clc1ccc(-c2nnc3c4ccccc4nc(N4CCOCC4)n23)cc1Cl	21865*	-10	-4	-3	?
COc1ccccc1NC(=O)c1cccs1	16647*	-3	6	-2	0
O=C1CC(=O)C(n2cncn2)C(c2cccc(Cl)c2)C1 (centres undefined)	21751*	8	1	-1	4
Fc1ccccc1-c1nnc2c3ccccc3nc(N3CCOCC3)n12	19272*	1	-6	-6	1
Nc1c(S(=O)(=O)c2cc(Cl)ccc2Cl)c2nc3ccccc3nc2n1CCN1CCOCC1	24321*	2	-1	-1	?

Source: PubChem BioAssay
